# This is one part of a sample in which hits are shown more often than they occur.
# nsP2pro inh: CHIKV nsP2 protease inhibition, primary qHTS. Q8JUX6. FRET peptide cleavage, nsP2pro, fluorescence 1 h. Potency, µM (titrated, usually from 24.9 µM), for inactives: at the highest dose activity change, negative = inhibition, hits mostly inhibitors. 31,000 tested, 1.1% active; note: nearly all actives have a fitted effect of over 60% in size
#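 Purified recombinant nsP2pro (150 nM final) in 10 mM Tris-HCl pH 8.0 with 0.01% Tween 20 was preincubated 15 min at room temperature with compound (7 concentrations, up to 25 uM). FRET peptide 2 substrate (2.5 uM final) was then added; fluorescence was read after 1 h.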
# nsP2 cell sec: secondary cell-based test for CHIKV nsP2 protease inhibitors; shares compounds with nsP2pro inh; 450 tested, 10% active; cell-based CHIKV nsP2 protease reporter assay; Potency, µM (doses to about 51.1 µM), inactives show top-dose activity change, negative = inhibition, most hits filed as inhibitors; AID 1964100; note: nearly all actives have a fitted effect of over 70% in size
# Target sequence (Q8JUX6 220-798 limits assumed): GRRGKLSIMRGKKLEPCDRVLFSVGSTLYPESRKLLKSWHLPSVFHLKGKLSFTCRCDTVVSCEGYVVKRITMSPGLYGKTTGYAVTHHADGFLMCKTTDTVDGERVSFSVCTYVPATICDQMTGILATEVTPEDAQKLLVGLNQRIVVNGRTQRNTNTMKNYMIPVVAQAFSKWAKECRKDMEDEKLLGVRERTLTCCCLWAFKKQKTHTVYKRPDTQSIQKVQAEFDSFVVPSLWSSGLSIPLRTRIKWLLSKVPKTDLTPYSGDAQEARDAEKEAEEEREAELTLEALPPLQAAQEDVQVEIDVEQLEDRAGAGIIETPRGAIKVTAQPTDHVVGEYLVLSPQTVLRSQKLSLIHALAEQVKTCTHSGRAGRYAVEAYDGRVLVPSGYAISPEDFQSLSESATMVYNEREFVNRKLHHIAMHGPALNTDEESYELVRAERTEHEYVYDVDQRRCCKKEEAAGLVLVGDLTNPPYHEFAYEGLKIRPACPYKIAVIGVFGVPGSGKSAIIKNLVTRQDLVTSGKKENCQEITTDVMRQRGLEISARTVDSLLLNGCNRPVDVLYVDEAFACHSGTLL
# NSP2 full ctr: inhibits full-length CHIKV NSP2 enzyme; shares compounds with nsP2pro inh; Full-length CHIKV NSP2 protease enzymatic counterscreen; Potency, µM (top dose mostly 50.7 µM), inactives show top-dose activity change, negative = inhibition, hits mostly inhibitors; 410 tested, 39% active; note: nearly all actives have a fitted effect of over 65% in size
# Furin counterscr: human furin inhibition, counterscreen for nsP2pro inhibitors. shares compounds with nsP2pro inh. Recombinant human furin enzymatic counterscreen, fluorogenic substrate. Potency, µM (highest dose often 50.6 µM), without a hit: top-dose activity change, negative = inhibition, actives largely listed as inhibitors. 410 tested, 6% active. AID 1964102
# NS23 peptide cs: nsP2pro inhibition on native NS2/3 peptide substrate; shares compounds with nsP2pro inh; Purified CHIKV nsP2 protease, endogenous NS2/3 peptide cleavage; Potency, µM (top dose mostly 51 µM), for the others: top-dose activity change, negative = inhibition, hits mostly inhibitors; 410 tested, 34% active; AID 1964103; note: nearly all actives have a fitted effect of over 55% in size
# Papain counter: selectivity counter-screen for CHIKV nsP2 protease inhibitors: papain; shares compounds with nsP2pro inh; purified papain protease activity, enzymatic inhibition; Potency, µM (highest dose often 51 µM), for the others: at the highest dose activity change, negative = inhibition, actives largely listed as inhibitors; 410 tested, 5% active; AID 1964104
# nsP2pro conf qHTS: confirmation of CHIKV nsP2 protease inhibitors | shares compounds with nsP2pro inh | CHIKV nsP2 protease enzymatic activity, qHTS | Potency, µM (titrated, usually from 25.5 µM), without a hit: top-dose activity change, negative = inhibition, hits mostly inhibitors | 410 tested, 43% active; note: nearly all actives have a fitted effect of over 75% in size
# HCV NS3 4A cs: inhibits HCV NS3/4A protease in an nsP2pro selectivity counterscreen; shares compounds with nsP2pro inh; HCV NS3/4A protease biochemical counterscreen; Potency, µM (highest dose often 50.9 µM), usual class: inhibitors; 410 tested, 20% active; note: nearly all actives have a fitted effect of over 55% in size
# * = called active by the depositor; i = inactive; ? = inconclusive; [ ] = another dose, or the depositor's remark. Calls come from the whole dose curve. % is set by controls: 0 for no effect and ±100 for the full control effect; potency is the fitted concentration of half-maximal effect.
SMILES,nsP2pro inh,others
COCCn1c(C)cc(O)c(C(c2ccccc2OC)N2CCN(c3ccccc3)CC2)c1=O (centres undefined),?,nsP2 cell sec=2.6%
Cc1cccc(-c2noc([C@@H]3Cc4nc[nH]c4CN3C(=O)C3CCCCC3)n2)c1,71.8%[39.2 µM],
COc1ccc(CNC(=O)c2nc(SCc3ccccc3F)ncc2Cl)cc1,-18.6%,
O=C(Nc1ccc([N+](=O)[O-])cc1)Nc1ccc([N+](=O)[O-])cc1,-7.9%,
CCN(C)C(C)C(O)c1ccccc1 (centres undefined),-6.0%,
COc1ccc(N2CCN(C(c3ccccc3)c3nnc(-c4ccccc4Cl)o3)CC2)cc1 (centres undefined),?,nsP2 cell sec=?
Cc1ccc(C(c2sc3nc(-c4ccco4)nn3c2O)N2CCOCC2)cc1 (centres undefined),?,nsP2 cell sec=-13.9%;NSP2 full ctr=-7.3%;Furin counterscr=-9.1%;NS23 peptide cs=0.8%;Papain counter=-18.6%;nsP2pro conf qHTS=-23.3%;HCV NS3 4A cs=i
Cc1nc(CN2CCOc3cc([S+](=O)([O-])Nc4ccccc4)ccc3C2)cs1,i,
CCCCCCCCCCCCCCCCCC(=O)O,?,nsP2 cell sec=5.3%;NSP2 full ctr=3.66µM*;Furin counterscr=5.3%;NS23 peptide cs=-19.4%;Papain counter=20.6µM*;nsP2pro conf qHTS=4µM*;HCV NS3 4A cs=i
Cc1cc(C)nc(NC(=S)N2CCN(c3ccc4nsnc4c3)CC2)c1,3.16µM*,nsP2 cell sec=16.3µM*;NSP2 full ctr=7.3µM*;Furin counterscr=-8.4%;NS23 peptide cs=11.6µM*;Papain counter=-8.0%;nsP2pro conf qHTS=8.96µM*;HCV NS3 4A cs=?
CNC(=O)NCCc1ncc(C)n1C1CCCCCCC1,i,
COc1ccc2[nH]cc(CCNC(=O)Nc3ccc(F)cc3)c2c1,9.0%,
O[C@@H]1C[C@@H](c2nnc3n2CCN(C2CCCCC2)C3)N(Cc2cccnc2)C1,-21.9%,
Cc1noc(C)c1-c1cc(-c2ccc(CN(C)C)cc2)cn2cncc12,i,
O=C(NC1CCCc2c1cnn2-c1ccc(F)cc1F)c1ccncc1 (centres undefined),-10.4%,
Cc1ccc(S(=O)(=O)Nc2cnccc2C(=O)Nc2ccncc2)cc1,i,
CC(C)(C)OC(=O)N1CCC(c2ccc(NCc3ccc(-c4ccc(C#N)cc4)o3)cc2)CC1,-6.5%,
Cc1ccc(S(=O)(=O)Nc2cnccc2C(=O)Nc2nc(-c3ccc(C)c(C)c3)cs2)cc1,i,
CCOc1cccc(C(=O)Nc2ccc(S(=O)(=O)N(Cc3ccccc3)c3ccccc3)cc2)c1,-12.3%,
c1coc(-c2nnc([C@H]3CCN(Cc4c[nH]c5ccccc45)C3)o2)c1,3.3%[39.2 µM],
Cc1ccnc(NC(=S)N2CCN(c3cccc(C(F)(F)F)c3)CC2)n1,i,
COc1nccc(-c2nc(Nc3ccc(F)c(F)c3)c3ccccc3n2)c1Cl,i,
NC(=O)NCCCC(N)C(=O)O (centres undefined),-29.7%,
Cc1cc(Nc2c(Nc3nnc(-c4ccncc4)s3)c(=O)c2=O)ccc1Cl,i,
Cn1nnnc1Sc1ncnc2scc(-c3cccc(Br)c3)c12,4.3%,
SMILES,nsP2pro inh,others
NNCCc1ccc(NC(=O)CCCc2ccccc2)cc1,-17.4%,
COC(=O)CC[C@@H]1N=C(c2ccccn2)c2cc(Br)ccc2-n2c(C)cnc21,-1.4%,
O=C(NCCc1nc2ccccc2n1CCOc1cccc([N+](=O)[O-])c1)C1CCCCC1,-0.4%,
CCCCCCO[C@@H](C)c1cccc(-c2csc(NC(=O)c3cc(Cl)c(/C=C(\C)C(=O)O)c(Cl)c3)n2)c1OC,6.3%,
Cc1nc(-c2cccs2)cc([C@H]2CN3CC[C@H]2C[C@@H]3COC(=O)NC2CCCCC2)n1,6.3%,
COc1ccc([S+](=O)([O-])N2CCCN([S+](=O)([O-])c3ccc(OC)c(NC(C)=O)c3)CC2)cc1NC(C)=O,-3.0%,
COc1ccc(-n2nc(C)c([C@@H]3C=C[C@@H](NC(=S)NCC(C)C)C3)c2C)cc1,44.5%[39.2 µM],
[2H]N[C@@H](Cc1ccccc1)C(=O)N1CCC[C@H]1C(=O)N[C@@H](CCCNC(=N)N)C(=O)N1CCC[C@H]1C(=O)NCC(=O)NCC(=O)NCC(=O)NCC(=O)N[C@@H](CC(N)=O)C(=O)NCC(=O)N[C@@H](CC(=O)O)C(=O)N[C@@H](Cc1ccccc1)C(=O)N[C@@H](CCC(=O)O)C(=O)N[C@@H](CCC(=O)O)C(=O)N[C@H](C(=O)N1CCC[C@H]1C(=O)N[C@@H](CCC(=O)O)C(=O)N[C@@H](CCC(=O)O)C(=O)N[C@@H](Cc1ccc(O)cc1)C(=O)N[C@@H](CC(C)C)C(=O)O)[C@@H](C)CC,-25.5%[5.1 µM],
Cc1cc(C)nc(NC(=S)N2CCN(c3ccc(C(F)(F)F)cc3Cl)CC2)c1,-4.8%,
O=S(=O)(Nc1nc2ccccc2s1)c1ccc(NCc2ccc(Br)cc2O)cc1,i,
Cc1ccnc(NC(=S)Nc2cccc(C(F)(F)F)c2)c1,1.8%,
COC(=O)c1c(NC(=O)/C(C#N)=C/c2ccc(OC)cc2)sc2c1C(C(=O)OC)CC2 (centres undefined),-8.4%,
Cc1ccc(/C=C2\CNC/C(=C\c3ccc(C)cc3)C2=O)cc1,-1.0%,
COCC1CN(Cc2ccc(C(C)C)cc2)CC12CCNCC2 (centres undefined),i,
O=C(Nc1ccc2[nH]c(=O)oc2c1)C(=O)N1CCC(Cc2ccc(F)cc2)CC1,-5.2%,
Cc1ccc(OCCn2c3c(c4ccccc42)CCN(C(=O)C2CCCCC2)C3)cc1,0.6%,
CC(C=CC1=C(C)CCCC1(C)C)=CC=CC(C)=CC(=O)Oc1c(C)c(C)c2c(c1C)CC[C@@](C)(CCC[C@H](C)CCC[C@H](C)CCCC(C)C)O2,0.3%[2.68 µM],
CC(=O)NCCCC(=O)N1CCC2(CC1)CN(S(C)(=O)=O)Cc1ccccc1O2,-16.3%,
C=CCC/C=C/C#CCCCCCCCC[C@H]1C(=O)O[C@H](C)[C@@H]1O,?,nsP2 cell sec=?;NSP2 full ctr=?;Furin counterscr=-8.7%[33.5 µM];NS23 peptide cs=-7.9%[33.5 µM];Papain counter=?;nsP2pro conf qHTS=?;HCV NS3 4A cs=i
CCOC(=O)[C@H](CCc1ccccc1)N[C@@H](C)C(=O)N1CCC[C@H]1C(=O)O,3.4%,
COC(=O)C1=COC(O[C@@H]2O[C@H](CO)[C@@H](O)[C@H](O)[C@H]2O)/C(=C\COC(=O)c2ccc(OC3OC(CO)C(O)C(O)C3O)c(OC)c2)C1CC(=O)OCCc1ccc(O)cc1 (some centres undefined),15.1%[5.1 µM],

# Screens: PubChem BioAssay, National Center for Advancing Translational Sciences (NCATS)
